Hits are enriched below; roughly 1.8% of the tested compounds scored in any of these assays.
PfHsp40 yeast – restores yeast growth despite PfHsp40 toxicity | S. cerevisiae expressing PfHsp40, growth rescue, ATP luminescence | growth rescue, % at 12.5 µM | 340,000 tested, 0.68% active; in the data active = growth rescue above about 28%, passing the limit was not always enough;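 also: yeast W303a lacking pdr1 and pdr3 grown in galactose medium; growth measured after three days at 30 °C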
Sa ugtP lethal – kills S. aureus RN4220 lacking UgtP; 330,000 tested, 0.54% active; S. aureus RN4220 ugtP deletion, OD600 growth, 16 h; AID 1259309; growth inhibition, % (no concentration beside the values); in the data active = growth inhibition above about 68%;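 also: plate controls were untreated wells for no effect and antibiotic for full effect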
Sa RN4220 lethal – kills Staphylococcus aureus RN4220. S. aureus RN4220 growth, OD600, 16 h. inhibition, % (concentration not given with the values). 330,000 tested, 0.33% active; in the data active = inhibition above about 85%;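 also: plate controls were untreated cells for no effect and reference antibiotic for full effect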
Mtb hypoxia rep – reduces hypoxia-regulated biosensor signal in M. tuberculosis | fluorescence inhibition, % (test concentration not listed) | M. tuberculosis hypoxia-regulated fluorescent reporter, fluorescence | 300,000 tested, 0.1% active; in the data active = fluorescence inhibition mostly above about 23%, no sharp cut-off; inactive = mostly below about 17%
DUSP3 inh – blocks human VHR1 dual specificity phosphatase; P51452; recombinant VHR phosphatase, pNPP absorbance; inhibition, % at 13.3 µM; 290,000 tested, 0.52% active; AID 1654; in the data active = inhibition above about 50%
Target sequence (P51452 whole entry, looked up): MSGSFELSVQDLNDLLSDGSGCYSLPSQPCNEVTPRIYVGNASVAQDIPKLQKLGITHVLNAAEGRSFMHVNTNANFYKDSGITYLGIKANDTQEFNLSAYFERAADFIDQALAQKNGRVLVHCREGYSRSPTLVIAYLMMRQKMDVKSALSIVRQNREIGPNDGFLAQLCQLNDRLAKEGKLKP
SSB-PriA inh – inhibitors of Klebsiella pneumoniae PriA binding to SSB C-terminal tail. AlphaScreen SSBct-PriA binding, biotinylated peptide. inhibition, % at 33 µM. 430,000 tested, 0.6% active. AID 1272365; in the data active = inhibition mostly above about 37%, no sharp cut-off; inactive = mostly below about 20%;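 also: plate controls were negative control peptide for no effect and reference peptide for full effect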
The depositor's hits bear a star; ! = not active in a repeat.

What do the screens show for `Cc1ccc(-c2cc(-c3ccc(F)cc3)n[nH]2)c(O)c1`?
PfHsp40 yeast: 180*; Sa ugtP lethal: 48; Sa RN4220 lethal: -13; Mtb hypoxia rep: 8; DUSP3 inh: 13; SSB-PriA inh: -26

How did Clc1cc2c(c3ncccc13)OCN(CCCN1CCOCC1)C2 do in these assays?
SSB-PriA inh: 105*

How did CC1C/C(=C/c2cccs2)C(=O)/C(=C/c2cccs2)C1 (stereo unspecified) do in these assays?
PfHsp40 yeast: -1; Sa ugtP lethal: 90*; Sa RN4220 lethal: -8; Mtb hypoxia rep: 8; DUSP3 inh: -6; SSB-PriA inh: 18

Results for COc1ccc(/C=N/Nc2ncc(Br)cn2)c(OC)c1 ?
PfHsp40 yeast: -1; DUSP3 inh: 88*

What do the screens show for `Cc1[nH]n(-c2ccc(Cl)cc2)c(=O)c1C(=O)c1ccccc1`?
PfHsp40 yeast: 87*; Sa ugtP lethal: 3; Sa RN4220 lethal: 26; Mtb hypoxia rep: -9; DUSP3 inh: 25; SSB-PriA inh: -18

How did N=C(N)Sc1cn(Cc2cccc(F)c2)c2ccccc12 do in these assays?
SSB-PriA inh: 45*

How did CC1=NN(CCC#N)C(=O)/C1=C/c1ccc(N(C)C)cc1 do in these assays?
PfHsp40 yeast: 1; Sa ugtP lethal: -2; Sa RN4220 lethal: 2; Mtb hypoxia rep: 6; DUSP3 inh: 60*; SSB-PriA inh: 2

How did O=C(NN=Cc1c(O)n(C2CCCCC2)c(=S)[nH]c1=O)c1ccccc1 do in these assays?
SSB-PriA inh: 13

What do the screens show for `O=C(CSc1nnc(CNC(=O)c2ccco2)o1)Nc1ccc(F)cc1F`?
PfHsp40 yeast: 0; Sa ugtP lethal: -3; Sa RN4220 lethal: -2; Mtb hypoxia rep: 0; DUSP3 inh: 52*; SSB-PriA inh: 7

Results for COc1cc(S(=O)(=O)NC2CCCCC2)ccc1Cl ?
PfHsp40 yeast: 91*; Sa ugtP lethal: -4; Sa RN4220 lethal: 0; DUSP3 inh: 16; SSB-PriA inh: -9

How did O=C(c1cccnc1)N1CCc2ccccc2C1 do in these assays?
PfHsp40 yeast: -1; Sa ugtP lethal: -4; Sa RN4220 lethal: 0; Mtb hypoxia rep: -2; DUSP3 inh: 51*; SSB-PriA inh: -11

What do the screens show for `Cc1ccc([C@H](CNC(=O)C2(c3ccc(Cl)cc3)CCCC2)OCCO)cc1`?
SSB-PriA inh: -8

How did Cc1oc(-c2cccs2)nc1CSCC(=O)N1CCC2(CC1)OCCO2 do in these assays?
PfHsp40 yeast: 0; Sa ugtP lethal: 7; Sa RN4220 lethal: 4; Mtb hypoxia rep: active; DUSP3 inh: 30; SSB-PriA inh: -3

Results for CC(=O)c1c(N2CCN(C)CC2)[nH]c(-c2ccccc2)nc1=S ?
PfHsp40 yeast: 1; Sa ugtP lethal: 9; Sa RN4220 lethal: 0; DUSP3 inh: -12; SSB-PriA inh: 46*

How did COc1ccc(NC(=O)C2CC(=O)N(c3ccccc3C)C2)c(OC)c1 (stereo unspecified) do in these assays?
PfHsp40 yeast: 1; Sa ugtP lethal: 8; Sa RN4220 lethal: 4; Mtb hypoxia rep: 8; DUSP3 inh: 58*; SSB-PriA inh: -4

How did CC1(C)CC(=O)C2=C(C1)N=C1c3ccccc3C(=O)C1C2c1ccc(Cl)cc1 (stereo unspecified) do in these assays?
PfHsp40 yeast: 0; Sa ugtP lethal: -6; Sa RN4220 lethal: 1; DUSP3 inh: -8; SSB-PriA inh: 38

What do the screens show for `Nc1nc(SCC(=O)NC2CCCC2)ncc1S(=O)(=O)c1cccs1`?
SSB-PriA inh: -18

How did CSC[C@@](C)(O)CNC(=O)c1ccccc1SC(F)F do in these assays?
SSB-PriA inh: -8

What do the screens show for `COc1ccccc1OCC(=O)NN=Cc1cccc2cccnc12`?
Sa ugtP lethal: 3; Sa RN4220 lethal: 2; Mtb hypoxia rep: 3; SSB-PriA inh: 26

Results for O=Nc1c(O)n(Cc2ccc(Cl)c(Cl)c2)c2ccccc12 ?
PfHsp40 yeast: 259*; Sa ugtP lethal: -2; Sa RN4220 lethal: -10; Mtb hypoxia rep: 10; DUSP3 inh: 15; SSB-PriA inh: 7

How did Cc1ccc(NC(=O)c2cccc3ccccc23)cc1 do in these assays?
PfHsp40 yeast: -1; Sa ugtP lethal: 13; Sa RN4220 lethal: 3; Mtb hypoxia rep: 8; DUSP3 inh: 35; SSB-PriA inh: -5

What do the screens show for `CSc1nc2ccc(Cl)cc2[nH]1`?
PfHsp40 yeast: -1; Sa ugtP lethal: 4; Sa RN4220 lethal: 9; Mtb hypoxia rep: -2; DUSP3 inh: -9; SSB-PriA inh: 1

What do the screens show for `COc1ccc(-c2c[n+](CC(=O)OC3CC(C)CCC3C(C)C)c3n2CCC3)cc1` (stereo unspecified)?
PfHsp40 yeast: 1; Sa ugtP lethal: 100*; Sa RN4220 lethal: 100*; DUSP3 inh: -11; SSB-PriA inh: 8

What do the screens show for `CN1CCN(c2ccc(N)c(N3CCN(C)CC3)c2)CC1`?
PfHsp40 yeast: 0; Sa ugtP lethal: -9; Sa RN4220 lethal: -2; DUSP3 inh: 15; SSB-PriA inh: 16

How did O=C(c1cccc(-n2cccn2)c1)N1CCCCC(c2ccc(Cl)cc2)C1 (stereo unspecified) do in these assays?
SSB-PriA inh: -6

How did COc1ccc(Cc2nnc(SCC(=O)Nc3ccc([N+](=O)[O-])cc3)n2N)cc1 do in these assays?
SSB-PriA inh: 4

Results for O=C(CCSc1ccccc1)NCc1ccc(C(O)c2ccccc2)s1 (stereo unspecified) ?
SSB-PriA inh: 13

Results for CC(C)=CCc1c(O)cc(O)c2c(=O)c3c(CC=C(C)C)c(O)ccc3oc12 ?
Sa ugtP lethal: 100*; Sa RN4220 lethal: 100*; SSB-PriA inh: 10

Results for O=C(CSc1nnc2scc(-c3ccc(Cl)cc3)n12)Nc1nc(-c2ccccc2)ns1 ?
SSB-PriA inh: 1

Results for CCOc1cccc(/C=C/c2ccc3cccc(O)c3n2)c1OC ?
PfHsp40 yeast: 168*; SSB-PriA inh: 0

How did O=C(CSc1n[nH]c(-c2ccccn2)n1)NC1CC2CCC1C2 (stereo unspecified) do in these assays?
SSB-PriA inh: 99*

Results for N#CC(=NNc1ccc(OC(F)(F)F)cc1)C(N)=S ?
Sa ugtP lethal: 87*; Sa RN4220 lethal: 82; SSB-PriA inh: 22

How did CC(=O)N(C(C)=O)c1c(C#N)c(C)n(-c2ccccc2)c1C(=O)c1ccccc1 do in these assays?
PfHsp40 yeast: 0; Sa ugtP lethal: 10; Sa RN4220 lethal: 2; DUSP3 inh: 6; SSB-PriA inh: 85*

What do the screens show for `CCC(C)N1CCC2(CC1)N=c1c3c(O)c4c(O)c(C)c5c(c4c1=N2)C(=O)[C@@](C)(OC=C[C@H](OC)[C@@H](C)[C@@H](OC(C)=O)[C@H](C)[C@H](O)[C@H](C)[C@@H](O)[C@@H](C)C=CC=C(C)C(=O)N3)O5` (stereo partly specified)?
SSB-PriA inh: 28

Results for CN(C)c1ccc(C=NN2C(=S)SC(C)(C)C2N(O)C(=O)Nc2ccc([N+](=O)[O-])cc2)cc1 (stereo unspecified) ?
Sa ugtP lethal: -5; Sa RN4220 lethal: -5; SSB-PriA inh: 45*

What do the screens show for `CCOC(=O)c1ccc(OCC2c3cc(OC)c(OC)cc3CCN2C(=O)Nc2cccc(Cl)c2)cc1` (stereo unspecified)?
SSB-PriA inh: -18

Screens (PubChem)
